Seven molecules from ChEMBL document CHEMBL2218924, “A broad activity screen in support of a chemogenomic map for kinase signalling research and drug discovery” (Biochem J, 2013) can be followed below.

The structures appear in SMILES notation.

The target of assay [1] is Serine/threonine-protein kinase PAK 4 (Homo sapiens) (UniProt O96013). Particulars: at 1 µM.
Assay [2] has the same target. Particulars: at 10 µM.
Assay [3] has as its target Serine/threonine-protein kinase PAK 5 (Homo sapiens) (UniProt Q9P286). As to conditions: at 1 µM.
Assay [4] shares this target. Particulars: at 10 µM.
Assay [5] addresses Serine/threonine-protein kinase PAK 6 (Homo sapiens) (UniProt Q9NQU5). As to conditions: at 1 µM.
Assay [6] has the same target. Particulars: at 10 µM.
The target in assay [7] is PAS domain-containing serine/threonine-protein kinase (Homo sapiens) (UniProt Q96RG2). As to conditions: at 10 µM.
Assay [8] deals with Activated CDC42 kinase 1 (Homo sapiens) (UniProt Q07912). Particulars: at 1 µM.
Sequence of Activated CDC42 kinase 1 (Homo sapiens) (Q07912 whole entry, looked up): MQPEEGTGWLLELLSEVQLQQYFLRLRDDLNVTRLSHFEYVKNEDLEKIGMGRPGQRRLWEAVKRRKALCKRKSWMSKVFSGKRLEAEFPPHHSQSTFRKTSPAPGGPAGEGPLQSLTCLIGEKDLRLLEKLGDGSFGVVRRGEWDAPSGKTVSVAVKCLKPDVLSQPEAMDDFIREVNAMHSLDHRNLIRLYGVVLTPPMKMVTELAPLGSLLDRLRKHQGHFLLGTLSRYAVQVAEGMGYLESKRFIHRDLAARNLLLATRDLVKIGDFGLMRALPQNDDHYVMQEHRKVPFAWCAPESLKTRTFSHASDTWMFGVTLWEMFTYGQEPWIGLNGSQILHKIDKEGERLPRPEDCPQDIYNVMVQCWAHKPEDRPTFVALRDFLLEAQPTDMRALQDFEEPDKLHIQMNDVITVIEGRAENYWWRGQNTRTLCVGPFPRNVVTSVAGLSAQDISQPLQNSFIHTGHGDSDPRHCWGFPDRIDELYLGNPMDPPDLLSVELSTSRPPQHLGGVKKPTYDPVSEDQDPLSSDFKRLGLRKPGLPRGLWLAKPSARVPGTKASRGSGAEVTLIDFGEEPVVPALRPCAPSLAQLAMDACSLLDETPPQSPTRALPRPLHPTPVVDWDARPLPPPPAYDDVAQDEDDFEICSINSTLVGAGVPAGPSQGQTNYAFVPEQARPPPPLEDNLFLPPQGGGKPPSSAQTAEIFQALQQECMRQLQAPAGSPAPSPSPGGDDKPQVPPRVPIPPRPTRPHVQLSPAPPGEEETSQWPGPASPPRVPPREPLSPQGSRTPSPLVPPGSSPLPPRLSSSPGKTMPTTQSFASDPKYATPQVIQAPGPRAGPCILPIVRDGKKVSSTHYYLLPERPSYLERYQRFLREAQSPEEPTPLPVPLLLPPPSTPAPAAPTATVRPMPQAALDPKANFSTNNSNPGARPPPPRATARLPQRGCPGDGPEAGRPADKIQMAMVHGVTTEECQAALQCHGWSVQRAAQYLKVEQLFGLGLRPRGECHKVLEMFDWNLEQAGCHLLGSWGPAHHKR
The target is the same in assay [9]. As to conditions: at 10 µM.
Assay [10] addresses ALK tyrosine kinase receptor (Homo sapiens) (UniProt Q9UM73). Particulars: at 1 µM.
For assay [11] the target is unchanged. As to conditions: at 10 µM.
Assay [12] has as its target T1, Activin receptor type-1B (Homo sapiens) (UniProt P36896).
T1 sequence (whole entry): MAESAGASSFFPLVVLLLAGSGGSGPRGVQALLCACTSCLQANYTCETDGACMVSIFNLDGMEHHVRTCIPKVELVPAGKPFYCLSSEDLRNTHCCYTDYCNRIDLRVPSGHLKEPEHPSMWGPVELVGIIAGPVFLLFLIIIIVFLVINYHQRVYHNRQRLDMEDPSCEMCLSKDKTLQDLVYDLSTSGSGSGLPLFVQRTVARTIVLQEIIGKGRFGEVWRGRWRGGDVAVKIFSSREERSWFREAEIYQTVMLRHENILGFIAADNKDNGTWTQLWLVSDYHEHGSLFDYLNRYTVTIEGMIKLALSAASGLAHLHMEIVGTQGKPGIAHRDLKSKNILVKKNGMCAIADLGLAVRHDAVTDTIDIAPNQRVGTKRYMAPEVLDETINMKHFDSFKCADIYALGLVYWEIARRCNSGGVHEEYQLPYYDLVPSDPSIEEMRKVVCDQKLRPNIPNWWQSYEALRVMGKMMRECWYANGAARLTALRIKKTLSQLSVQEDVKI
As to conditions: at 1 µM.

The target of assay [13] is T1, Activin receptor type-1B (Homo sapiens). Particulars: at 10 µM.
In assay [14] the target is T2, AMP-activated protein kinase (AMPK) alpha-1/beta-1/gamma-1 (Homo sapiens) (UniProt P54619+Q9Y478+Q13131). As to conditions: at 1 µM.
T2 sequence (P54619 whole entry): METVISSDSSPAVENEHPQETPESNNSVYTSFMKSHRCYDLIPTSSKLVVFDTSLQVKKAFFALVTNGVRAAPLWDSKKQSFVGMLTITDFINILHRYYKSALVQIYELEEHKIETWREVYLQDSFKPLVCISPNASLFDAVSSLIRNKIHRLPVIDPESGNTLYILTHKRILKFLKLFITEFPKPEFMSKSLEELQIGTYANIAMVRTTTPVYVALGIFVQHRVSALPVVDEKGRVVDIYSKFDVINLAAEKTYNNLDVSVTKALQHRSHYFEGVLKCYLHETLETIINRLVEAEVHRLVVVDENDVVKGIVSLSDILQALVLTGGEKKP
T2 sequence (Q13131 whole entry partner): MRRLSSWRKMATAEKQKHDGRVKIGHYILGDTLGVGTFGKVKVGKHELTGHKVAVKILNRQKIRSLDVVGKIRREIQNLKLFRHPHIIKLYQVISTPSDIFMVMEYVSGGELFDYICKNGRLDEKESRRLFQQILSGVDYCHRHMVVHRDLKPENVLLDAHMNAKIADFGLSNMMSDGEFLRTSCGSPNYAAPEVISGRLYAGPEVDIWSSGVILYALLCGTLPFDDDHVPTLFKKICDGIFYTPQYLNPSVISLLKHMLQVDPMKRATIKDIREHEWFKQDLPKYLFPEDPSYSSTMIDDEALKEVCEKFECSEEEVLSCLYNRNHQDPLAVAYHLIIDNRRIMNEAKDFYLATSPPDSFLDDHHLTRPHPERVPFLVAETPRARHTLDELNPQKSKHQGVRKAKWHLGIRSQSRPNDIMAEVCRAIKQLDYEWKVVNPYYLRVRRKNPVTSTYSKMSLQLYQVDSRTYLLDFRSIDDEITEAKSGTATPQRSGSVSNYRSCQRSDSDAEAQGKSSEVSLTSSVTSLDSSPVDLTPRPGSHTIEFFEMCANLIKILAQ
T2 sequence (Q9Y478 2-270 partner limits assumed): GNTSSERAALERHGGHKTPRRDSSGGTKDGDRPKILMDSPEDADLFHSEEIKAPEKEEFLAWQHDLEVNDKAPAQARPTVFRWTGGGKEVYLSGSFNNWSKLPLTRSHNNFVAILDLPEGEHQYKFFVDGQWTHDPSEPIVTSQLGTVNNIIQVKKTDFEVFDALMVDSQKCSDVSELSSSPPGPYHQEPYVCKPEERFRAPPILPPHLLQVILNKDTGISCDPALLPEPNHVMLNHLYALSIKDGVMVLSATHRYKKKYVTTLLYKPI
The target of assay [15] is T2, AMP-activated protein kinase (AMPK) alpha-1/beta-1/gamma-1 (Homo sapiens). Particulars: at 10 µM.
Assay [16] addresses T3, AMP-activated protein kinase, AMPK (Homo sapiens) (UniProt P54646+O43741+P54619+Q9UGJ0+Q9Y478+Q13131+Q9UGI9). As to conditions: at 1 µM.
The target in assay [17] is T3, AMP-activated protein kinase, AMPK (Homo sapiens). As to conditions: at 10 µM.
Assay [18] addresses T4, NUAK family SNF1-like kinase 1 (Homo sapiens) (UniProt O60285).
T4 sequence (whole entry): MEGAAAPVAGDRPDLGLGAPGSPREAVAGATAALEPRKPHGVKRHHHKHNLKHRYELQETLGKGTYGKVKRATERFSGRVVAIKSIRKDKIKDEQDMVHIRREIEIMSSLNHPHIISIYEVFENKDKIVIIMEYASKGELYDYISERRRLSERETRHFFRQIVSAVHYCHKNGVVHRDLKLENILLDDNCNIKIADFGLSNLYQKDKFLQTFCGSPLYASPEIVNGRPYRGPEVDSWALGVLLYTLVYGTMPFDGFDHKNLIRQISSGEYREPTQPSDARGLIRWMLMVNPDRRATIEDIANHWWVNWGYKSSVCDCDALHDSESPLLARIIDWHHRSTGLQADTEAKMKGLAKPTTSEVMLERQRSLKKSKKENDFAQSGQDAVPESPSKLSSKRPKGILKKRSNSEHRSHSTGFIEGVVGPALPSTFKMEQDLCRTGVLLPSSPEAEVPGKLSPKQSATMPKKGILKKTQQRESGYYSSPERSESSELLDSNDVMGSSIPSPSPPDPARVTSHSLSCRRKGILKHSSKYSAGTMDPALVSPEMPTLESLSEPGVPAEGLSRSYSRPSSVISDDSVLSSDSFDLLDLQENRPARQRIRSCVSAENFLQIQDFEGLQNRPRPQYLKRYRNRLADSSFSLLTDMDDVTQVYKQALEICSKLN
Particulars: at 1 µM.

Assay [19] deals with T4, NUAK family SNF1-like kinase 1 (Homo sapiens). As to conditions: at 10 µM.
In assay [20] the target is T5, Mitogen-activated protein kinase kinase kinase 5 (Homo sapiens) (UniProt Q99683).
T5 sequence (whole entry): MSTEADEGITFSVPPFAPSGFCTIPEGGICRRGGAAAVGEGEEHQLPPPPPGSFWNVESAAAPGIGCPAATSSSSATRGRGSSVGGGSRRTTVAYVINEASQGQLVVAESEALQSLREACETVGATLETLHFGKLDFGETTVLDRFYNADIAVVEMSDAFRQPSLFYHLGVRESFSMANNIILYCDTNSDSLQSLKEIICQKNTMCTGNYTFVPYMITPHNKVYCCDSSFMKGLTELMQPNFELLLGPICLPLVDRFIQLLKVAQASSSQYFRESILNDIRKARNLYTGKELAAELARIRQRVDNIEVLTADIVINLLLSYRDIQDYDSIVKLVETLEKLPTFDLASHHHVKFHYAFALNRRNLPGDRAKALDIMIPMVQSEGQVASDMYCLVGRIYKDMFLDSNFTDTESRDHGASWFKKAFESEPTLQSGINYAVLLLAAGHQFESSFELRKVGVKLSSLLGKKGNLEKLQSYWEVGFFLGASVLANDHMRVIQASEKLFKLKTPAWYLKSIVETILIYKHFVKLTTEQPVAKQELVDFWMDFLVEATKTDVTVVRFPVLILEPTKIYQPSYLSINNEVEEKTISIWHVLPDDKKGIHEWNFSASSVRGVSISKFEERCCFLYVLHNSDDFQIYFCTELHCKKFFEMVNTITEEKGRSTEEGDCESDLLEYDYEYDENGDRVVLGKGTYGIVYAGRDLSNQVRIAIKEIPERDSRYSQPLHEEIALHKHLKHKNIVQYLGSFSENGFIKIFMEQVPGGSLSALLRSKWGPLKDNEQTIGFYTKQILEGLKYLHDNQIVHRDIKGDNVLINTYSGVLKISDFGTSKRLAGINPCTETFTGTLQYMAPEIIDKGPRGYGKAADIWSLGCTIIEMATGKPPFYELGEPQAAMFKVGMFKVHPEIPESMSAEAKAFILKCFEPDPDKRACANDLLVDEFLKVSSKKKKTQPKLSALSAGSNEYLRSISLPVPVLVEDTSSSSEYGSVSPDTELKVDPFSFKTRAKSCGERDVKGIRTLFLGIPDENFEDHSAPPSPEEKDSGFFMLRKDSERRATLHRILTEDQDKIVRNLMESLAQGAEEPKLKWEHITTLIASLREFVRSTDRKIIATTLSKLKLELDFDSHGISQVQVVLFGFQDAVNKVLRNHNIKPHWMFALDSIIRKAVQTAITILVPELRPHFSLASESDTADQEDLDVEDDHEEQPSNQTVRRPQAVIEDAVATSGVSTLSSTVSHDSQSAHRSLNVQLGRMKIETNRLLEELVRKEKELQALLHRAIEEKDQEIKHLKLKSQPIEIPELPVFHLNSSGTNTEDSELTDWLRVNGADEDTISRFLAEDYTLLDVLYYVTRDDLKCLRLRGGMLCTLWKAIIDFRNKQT
As to conditions: at 1 µM.

Sequence of ALK tyrosine kinase receptor (Homo sapiens) (Q9UM73 19-1620 limits assumed): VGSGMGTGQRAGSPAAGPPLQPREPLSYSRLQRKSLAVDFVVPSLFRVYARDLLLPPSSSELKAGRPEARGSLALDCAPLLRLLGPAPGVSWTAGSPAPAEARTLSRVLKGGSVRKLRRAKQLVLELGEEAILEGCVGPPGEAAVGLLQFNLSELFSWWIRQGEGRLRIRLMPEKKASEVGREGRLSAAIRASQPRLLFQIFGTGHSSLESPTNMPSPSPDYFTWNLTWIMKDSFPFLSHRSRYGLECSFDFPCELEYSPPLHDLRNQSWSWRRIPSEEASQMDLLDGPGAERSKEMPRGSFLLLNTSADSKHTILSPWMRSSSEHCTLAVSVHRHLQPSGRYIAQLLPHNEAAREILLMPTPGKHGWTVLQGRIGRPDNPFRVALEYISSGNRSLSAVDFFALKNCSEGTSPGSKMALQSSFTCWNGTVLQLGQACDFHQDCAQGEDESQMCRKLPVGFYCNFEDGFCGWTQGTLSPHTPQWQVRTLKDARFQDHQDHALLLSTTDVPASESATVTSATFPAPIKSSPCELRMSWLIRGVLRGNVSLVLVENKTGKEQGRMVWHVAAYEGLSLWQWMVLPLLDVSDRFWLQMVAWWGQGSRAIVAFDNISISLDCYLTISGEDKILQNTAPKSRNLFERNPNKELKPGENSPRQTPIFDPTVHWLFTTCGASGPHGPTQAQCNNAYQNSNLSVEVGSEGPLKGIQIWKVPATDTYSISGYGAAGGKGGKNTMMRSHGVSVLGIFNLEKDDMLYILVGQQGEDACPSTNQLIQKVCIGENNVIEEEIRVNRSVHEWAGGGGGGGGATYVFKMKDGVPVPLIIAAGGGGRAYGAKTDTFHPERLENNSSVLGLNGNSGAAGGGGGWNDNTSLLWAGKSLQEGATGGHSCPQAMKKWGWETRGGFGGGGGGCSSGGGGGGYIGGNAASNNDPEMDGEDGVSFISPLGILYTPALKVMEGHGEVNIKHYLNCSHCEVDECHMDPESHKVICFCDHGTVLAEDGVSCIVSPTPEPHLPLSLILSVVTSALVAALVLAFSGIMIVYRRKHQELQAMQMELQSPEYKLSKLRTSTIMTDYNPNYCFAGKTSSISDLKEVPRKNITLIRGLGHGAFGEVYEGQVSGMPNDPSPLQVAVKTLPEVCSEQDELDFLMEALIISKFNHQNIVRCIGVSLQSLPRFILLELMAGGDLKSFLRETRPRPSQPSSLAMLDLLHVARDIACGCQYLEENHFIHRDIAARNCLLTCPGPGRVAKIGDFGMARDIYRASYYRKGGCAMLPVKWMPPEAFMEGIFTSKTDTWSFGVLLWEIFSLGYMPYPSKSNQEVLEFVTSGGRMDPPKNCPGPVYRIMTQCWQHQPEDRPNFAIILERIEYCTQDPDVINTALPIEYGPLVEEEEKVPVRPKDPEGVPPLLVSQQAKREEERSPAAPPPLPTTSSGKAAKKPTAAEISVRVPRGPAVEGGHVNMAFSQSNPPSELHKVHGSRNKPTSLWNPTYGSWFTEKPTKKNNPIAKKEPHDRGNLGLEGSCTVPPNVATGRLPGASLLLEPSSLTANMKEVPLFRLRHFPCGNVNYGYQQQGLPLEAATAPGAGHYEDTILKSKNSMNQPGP
Sequence of Serine/threonine-protein kinase PAK 6 (Homo sapiens) (Q9NQU5 whole entry, looked up): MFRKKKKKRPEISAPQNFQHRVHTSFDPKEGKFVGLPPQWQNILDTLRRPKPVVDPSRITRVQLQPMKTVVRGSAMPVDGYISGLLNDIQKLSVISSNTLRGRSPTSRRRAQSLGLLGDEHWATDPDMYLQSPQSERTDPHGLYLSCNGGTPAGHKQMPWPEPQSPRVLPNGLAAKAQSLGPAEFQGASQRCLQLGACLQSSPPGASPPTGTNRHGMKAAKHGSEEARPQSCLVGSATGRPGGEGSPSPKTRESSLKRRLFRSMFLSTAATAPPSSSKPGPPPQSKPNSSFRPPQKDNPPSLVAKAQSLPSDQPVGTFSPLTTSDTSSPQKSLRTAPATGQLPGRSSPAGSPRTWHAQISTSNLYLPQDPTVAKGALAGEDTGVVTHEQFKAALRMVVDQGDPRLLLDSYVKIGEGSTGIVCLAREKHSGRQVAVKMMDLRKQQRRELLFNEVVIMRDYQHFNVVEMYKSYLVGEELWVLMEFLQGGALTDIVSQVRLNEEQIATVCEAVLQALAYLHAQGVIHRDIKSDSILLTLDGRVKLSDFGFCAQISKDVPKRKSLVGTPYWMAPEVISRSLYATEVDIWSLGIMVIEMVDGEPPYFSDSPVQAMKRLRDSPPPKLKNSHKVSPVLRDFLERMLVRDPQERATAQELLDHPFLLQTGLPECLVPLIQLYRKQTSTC
Sequence of Serine/threonine-protein kinase PAK 4 (Homo sapiens) (O96013 whole entry, looked up): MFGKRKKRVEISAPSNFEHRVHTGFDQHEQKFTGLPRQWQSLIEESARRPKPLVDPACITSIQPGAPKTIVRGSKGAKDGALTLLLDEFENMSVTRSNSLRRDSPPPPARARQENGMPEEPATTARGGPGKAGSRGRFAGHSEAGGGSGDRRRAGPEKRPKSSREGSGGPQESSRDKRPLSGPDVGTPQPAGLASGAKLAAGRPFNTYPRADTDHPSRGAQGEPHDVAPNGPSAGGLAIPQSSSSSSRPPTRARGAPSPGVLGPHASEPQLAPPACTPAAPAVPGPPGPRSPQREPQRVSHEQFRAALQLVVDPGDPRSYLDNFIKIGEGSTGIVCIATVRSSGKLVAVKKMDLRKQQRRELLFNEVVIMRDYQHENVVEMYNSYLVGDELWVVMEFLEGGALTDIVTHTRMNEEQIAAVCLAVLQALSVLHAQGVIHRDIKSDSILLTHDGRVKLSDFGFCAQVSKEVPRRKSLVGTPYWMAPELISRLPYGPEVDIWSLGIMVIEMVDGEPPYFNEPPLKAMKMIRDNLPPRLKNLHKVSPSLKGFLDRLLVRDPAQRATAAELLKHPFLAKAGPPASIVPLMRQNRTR

For the molecule `Ic1cccc(CSc2nnc(-c3ccncc3)o2)c1`, the residual activity in [1] was 91%; in [2] it was 84%; in [3], 91%; in assay [4], 72%; in assay [5], 89%; in assay [6] it was 73%. In addition, the residual activity in assay [7] was found to be 106%; in assay [8], 75%; in [9], 60%; in assay [10] it was 73%; in assay [11] it was 68%; in assay [12], 98%. For the same molecule, the residual activity in assay [13] was 105%; in assay [14], 35%; in [15] it was 25%; in assay [16], 45%; in [17], 32%; in assay [18], 105%. In addition, the residual activity in assay [19] is 60%; in [20], 80%.

On to `O=C(Nc1cccc(Nc2cc(Nc3cccc(C(F)(F)F)c3)ncn2)c1)C1CC1`, for which the residual activity turned out to be 94% in assay [1]; 79% in assay [2]; 100% in assay [3]; 98% in assay [4]; 104% in assay [5]; 90% in [6]. Besides, the residual activity in [7] was determined as 64%; in assay [8], 79%; in [9] it was 26%; in assay [10], 88%; in assay [11], 22%; in assay [12], 126%. Further, the residual activity in assay [13] was found to be 124%; in assay [14], 97%; in assay [15] it was 73%; in assay [16], 103%; in [17], 74%; in [18] it was 90%. In addition, the results for the residual activity in [19] and in assay [20] were 127% and 104%, respectively.

With `O=c1cc(-c2cccc3c2Sc2ccccc2S3)oc(N2CCOCC2)c1`, the residual activity in assay [1] amounted to 106%; in [2] it was 96%; in [3], 108%; in assay [4], 91%; in assay [5] it was 89%; in assay [6], 72%. For the same molecule, the residual activity in assay [7] came to 80%; in [8], 89%; in assay [9] it was 84%; in [10], 97%; in [11], 84%; in assay [12], 88%. In addition, the residual activity in assay [13] was found to be 97%; in assay [14], 108%; in [15], 90%; in [16], 102%; in [17] it was 95%; in assay [18], 102%. The residual activity was 83% in [19] and 102% in assay [20].

On to `Oc1ccc(Nc2nc(-c3ccc(Cl)cc3)cs2)cc1`, for which the residual activity in [1] was found to be 103%; in assay [2] it was 98%; in [3] it was 106%; in assay [4], 104%; in assay [5], 109%; in [6] it was 103%. Also, the residual activity turned out to be 126% in [7]; 89% in assay [8]; 80% in [9]; 82% in assay [10]; 62% in assay [11]; 104% in [12]. Moreover, the residual activity in assay [13] is 110%; in assay [14], 105%; in [15] it was 90%; in assay [16], 119%; in assay [17], 100%; in assay [18], 107%. Moreover, the residual activity in assay [19] came to 84%; in assay [20], 96%.

For the molecule `N#CCCc1ccc2c(c1)-c1[nH]c3ccc([N+](=O)[O-])cc3c1CC(=O)N2`, the residual activity came out at 13% in assay [1]; 4% in assay [2]; 16% in assay [3]; 7% in [4]; 55% in assay [5]; 16% in assay [6]. Besides, the residual activity in [7] turned out to be 52%; in [8], 32%; in assay [9] it was 13%; in [10], 73%; in [11], 45%; in [12], 67%. Further, the residual activity in assay [13] is 23%; in assay [14] it was 57%; in assay [15], 29%; in assay [16], 27%; in [17], 17%; in assay [18] it was 10%. Moreover, in assay [19], the residual activity came to 8%.

For `O=[N+]([O-])c1ccc(-c2nc(-c3ccc(F)cc3)c(-c3ccncc3)[nH]2)cc1`, the residual activity worked out at 108% in assay [1]; 98% in assay [2]; 94% in assay [3]; 96% in assay [4]; 102% in [5]; 105% in [6]. In addition, the residual activity in assay [7] is 119%; in assay [8], 50%; in [9], 11%; in [10] it was 83%; in [11], 65%; in [12], 38%. Besides, the residual activity in assay [13] was 35%; in [14] it was 97%; in assay [15], 94%; in assay [16] it was 91%; in assay [17], 91%; in assay [18], 103%. Besides, the residual activity in assay [19] amounted to 89%; in [20], 96%.

On to `O=C1NC(=O)/C(=C\c2ccc3nccnc3c2)S1`, for which the residual activity in assay [1] is 95%; in assay [2] it was 86%; in [3], 86%; in assay [4], 99%; in assay [5] it was 92%; in assay [6], 94%. Also, the residual activity in assay [7] was determined as 11%; in assay [8], 84%; in assay [9], 66%; in [10] it was 49%; in [11], 46%; in assay [12], 115%. Besides, the residual activity in assay [13] turned out to be 93%; in assay [14], 94%; in assay [15] it was 45%; in assay [16], 108%; in assay [17] it was 56%; in assay [18], 90%. The residual activity in assay [19] amounted to 81%; in assay [20], 78%.
